Measured values from PubChem BioAssay (Tox21).
Records with an inconclusive call do not appear. Values without a mark were called inactive. Calls come from the whole dose curve; as a rule, active = well fitted cell-killing curve with a large enough effect in the repeat runs; inconclusive = weak or mixed curves, or effect the other way; inactive = flat fitted curve, though single readings scatter.

test: qHTS RealTime-Glo MT Cell Viability Assay in HepG2 cells - 40 hour (AID 1224870); settings: RealTime-Glo luminescence; series mostly up to 76.8 µM; activity change, negative = cytotoxic: at the top concentration; note: nearly all actives have a fitted effect of over 50% in size
Outline: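 HepG2 cells (600/well) mixed with RealTime-Glo MT reagent, settled 5 h at 37 C/5% CO2 before compound addition. Nonlytic NanoLuc luminescence from viable-cell prosubstrate reduction read repeatedly during 40 h treatment at 37 C.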
% is set by controls: 0 for no effect and ±100 for the full control effect.

Row | Compound | activity change, negative = cytotoxic
1 | Clc1ccc(Cn2c(CN3CCCC3)nc3ccccc32)cc1 | -11% [at 35.3 µM]
2 | Cn1c(=O)cc(Oc2ccc(F)cc2F)c2cnc(NCC(C)(C)O)nc21 | 0.128%
3 | CCCNCC(O)COc1ccccc1C(=O)CCc1ccccc1 (configuration not stated) | -15.3% [at 35.3 µM]
4 | CCCCC1=NC2(CCCC2)C(=O)N1Cc1ccc(-c2ccccc2-c2nn[nH]n2)cc1 | 0.738% [at 35.3 µM]
5 | CN(C)C(=O)NC1(c2ccccc2)CCN(CC[C@@]2(c3ccc(F)c(F)c3)CN(C(=O)c3ccccc3)CCO2)CC1 | -5.51%
6 | CN1CCC(N(Cc2cccs2)c2ccccc2)CC1 | -10.3% [at 35.3 µM]
7 | CCN(CC)CCOC(=O)C(Cc1cccc2ccccc12)CC1CCCO1 (configuration not stated) | 1.94% [at 35.3 µM]
8 | CCOC(=O)NCCOc1ccc(Oc2ccccc2)cc1 | -10.9%
9 | CN(C)CCCN1c2ccccc2Sc2ccccc21 | -19.9% [at 35.3 µM]
10 | CN(C)c1ccc(C(c2ccccc2)c2ccc(N(C)C)cc2)cc1 | -8.94%
11 | COc1ccc(C(=O)c2ccc(OC)cc2O)c(O)c1 | -8.03%
12 | O=C1OC(CN2CCOCC2)CN1/N=C/c1ccc([N+](=O)[O-])o1 (configuration not stated) | 4.38% [at 35.3 µM]
